From PubChem BioAssay (Tox21) come the findings set out here.

Molecules are shown by their SMILES. Activity calls are given as the source filed them. The call rests on the fitted dose curve; in most records, active means well fitted activation curve with a large enough effect in the repeat runs; inconclusive means weak or mixed curves; inactive means flat fitted curve, though single readings scatter.
On the % scale 0 is the no-effect control and ±100 the full control effect.

The nature of the test: Caspase-3/7 induction in CHO-K1 cells by small molecules, qHTS assay (AID 1346980). Further: nearly all actives have a fitted effect of over 15% in size. The note with it: CHO-K1 caspase-3/7 induction, Caspase-Glo luminescence, 17 h; series mostly up to 92.4 µM. The essentials:
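Wild-type cells were seeded at 1,500 per well and settled 5 hr at 37 C, 5% CO2, then exposed to DMSO-dissolved compounds for 17 hr. Caspase-Glo 3/7 reagent was added, and luminescence was read after 30min at room temperature.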
On the technique in general: Quantitative high-throughput screening tests each substance at several concentrations.
Consider `CCN(CC)C(=O)/C(C#N)=C/c1cc(O)c(O)c([N+](=O)[O-])c1`, for which the call was inactive.

As to `C[C@@H]1C[C@H]2[C@@H]3CCC4=CC(=O)C=C[C@]4(C)[C@@]3(F)[C@@H](O)C[C@]2(C)[C@@]1(O)C(=O)COP(=O)(O)O`, the result was inactive.

Regarding `O=C(O)CN1C(=O)c2cccc3cccc(c23)C1=O`, the result was inactive.

Consider `CCOC(=O)c1c(N)sc2c1CCN(Cc1ccccc1)C2`, for which the result was inactive.

As for `CC[C@@H](CO)NCCN[C@@H](CC)CO`, the molecule was called inactive.

As to `CCOC(=O)c1ccc(NC(=O)CN2CCCCC2)cc1`, the molecule was classed as inactive.

On to `CC(=O)OCC(C)C`, for which the outcome was inactive.

For the molecule `Cc1cn([C@H]2C[C@H](F)[C@@H](CO)O2)c(=O)[nH]c1=O`, the molecule was called inactive.

In the case of `O=S(=O)(O)CO`, the call was inactive.

With `COC(=O)Nc1nc2ccc(C(=O)C3CC3)cc2[nH]1`, the molecule was classed as inactive.

Regarding `CCCCCCCCCCCSCC(=O)O`, the molecule was classed as inactive.

Take `CC(C)C(O)C(C)(C)CO` (stereo not drawn): the outcome was inactive.

Regarding `Nc1nc(-c2ccc([N+](=O)[O-])cc2)cs1`, the molecule was classed as inactive.

Take `CC(CCc1ccc(O)cc1)NCCc1ccc(O)c(O)c1` (stereo not drawn): the call was inactive.

Consider `COc1cc(NC(C)CCCN)c2ncccc2c1` (stereo not drawn), for which the result was inactive.

On to `CC(C)OC(=O)c1ccccc1C(=O)OC(C)C`, for which the call was inactive.

Take `Cc1ccccc1S(N)(=O)=O`: the result was inactive.

`COc1cc(S(=O)(=O)Nc2ccccc2)c(OC)cc1N`: the molecule was called inactive.

For the molecule `COC1CCC=CO1` (stereo not drawn), the outcome was inactive.

`O=C1NC(=O)c2cccc3cccc1c23`: the molecule was called inactive.

In the case of `c1ccc2sc(SSc3nc4ccccc4s3)nc2c1`, the caspase-3/7 activation was -0.79% [at 19 µM] (inactive).

Regarding `NC(=O)c1ccccc1[N+](=O)[O-]`, the outcome was inactive.

On to `COc1cc(NCc2ccc3nc(N)nc(N)c3c2C)cc(OC)c1OC`, for which the molecule was called inactive.

As for `O=C1OC(=O)c2c(Br)c(Br)c(Br)c(Br)c21`, the call was inactive.

`CCCCCC`: the result was inactive.

Turning to `CC[C@H]1OC(=O)[C@H](C)[C@@H](O[C@H]2C[C@@](C)(OC)[C@@H](O)[C@H](C)O2)[C@H](C)[C@@H](O[C@@H]2O[C@H](C)C[C@H](N(C)C)[C@H]2O)[C@](C)(O)C[C@@H](C)CN(C)[C@H](C)[C@@H](O)[C@]1(C)O`, the call was inactive.

As for `Cc1ccc(Nc2c(F)cccc2Cl)c(CC(=O)O)c1`, the call was inactive.

Consider `c1ccc(CCCc2ccncc2)cc1`, for which the molecule was classed as inactive.

Consider `CC(C)c1ccc(C(=O)N=C(N)N)cc1S(C)(=O)=O`, for which the outcome was inactive.

For the molecule `COC(=O)C1=C(C)NC(C)=C(C(=O)OC(C)(C)CN(C)CCC(c2ccccc2)c2ccccc2)C1c1cccc([N+](=O)[O-])c1` (stereo not drawn), the outcome was inactive.

On to `Cc1ccc2c(c1[N+](=O)[O-])C(=O)c1ccccc1C2=O`, for which the molecule was called inactive.

Turning to `O=c1[nH]c2cc(C(F)(F)F)c(N3CCOCC3)cc2n(CP(=O)(O)O)c1=O`, the molecule was classed as inactive.

`Cc1ccc2c(c1)CCCN2`: the molecule was classed as inactive.

For `COc1ccc(N)c([N+](=O)[O-])c1`, the molecule was classed as inactive.

As for `C1CCCCC1`, the result was inactive.

Take `C1=CCC2CC=CC2C1` (stereo not drawn): the call was inactive.

In the case of `CN1CCCN(C(c2ccccc2)c2ccc(Cl)cc2)CC1` (stereo not drawn), the outcome was inactive.

Regarding `CC(CN(CCN(CC(C)OCCO)CC(C)OCCO)CC(C)OCCO)OCCO` (stereo not drawn), the call was inactive.
